# Bioassay records deposited in PubChem by several laboratories.
# Most compounds without a hit are left out; they make up all but 3.1% or so of the library.
# BoNT A protease: BoNT A light chain protease inhibition; multiplex microsphere protease substrate cleavage, flow cytometry; inhibition, % at 10 µM; 360,000 tested, 0.17% active; AID 588499
# Anthrax LF prot: blocks Bacillus anthracis lethal factor protease. P15917. multiplex microsphere protease cleavage assay, LF. inhibition, % at 10 µM. 360,000 tested, 0.12% active
# Target sequence (P15917 whole entry, looked up): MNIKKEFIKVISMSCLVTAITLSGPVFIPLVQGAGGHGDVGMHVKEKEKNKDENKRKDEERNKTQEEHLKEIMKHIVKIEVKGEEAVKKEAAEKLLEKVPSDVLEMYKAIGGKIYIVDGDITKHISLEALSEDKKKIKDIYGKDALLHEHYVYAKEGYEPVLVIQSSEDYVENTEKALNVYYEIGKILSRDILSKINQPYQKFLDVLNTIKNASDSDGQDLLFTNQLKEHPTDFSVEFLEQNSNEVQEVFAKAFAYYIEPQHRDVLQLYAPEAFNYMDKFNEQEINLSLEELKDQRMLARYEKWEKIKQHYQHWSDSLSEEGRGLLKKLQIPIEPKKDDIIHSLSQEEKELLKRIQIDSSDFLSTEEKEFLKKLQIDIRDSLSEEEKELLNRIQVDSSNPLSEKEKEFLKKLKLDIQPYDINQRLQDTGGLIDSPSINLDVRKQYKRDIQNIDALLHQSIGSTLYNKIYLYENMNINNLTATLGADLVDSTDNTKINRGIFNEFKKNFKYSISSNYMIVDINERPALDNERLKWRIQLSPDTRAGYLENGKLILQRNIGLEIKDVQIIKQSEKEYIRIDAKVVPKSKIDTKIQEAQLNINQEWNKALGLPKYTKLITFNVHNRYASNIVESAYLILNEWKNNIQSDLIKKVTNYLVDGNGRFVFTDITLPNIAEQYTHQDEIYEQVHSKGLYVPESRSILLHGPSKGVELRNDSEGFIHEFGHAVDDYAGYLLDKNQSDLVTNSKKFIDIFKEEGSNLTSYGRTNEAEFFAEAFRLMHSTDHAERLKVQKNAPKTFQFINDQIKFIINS
# Autofluor counter: flagged as autofluorescent in microsphere protease counterscreen | compound autofluorescence counterscreen, microsphere flow cytometry; stronger effect = higher value | fluorescence intensity (no concentration beside the values) | 360,000 tested, 3.1% active | AID 624483; in the data active = fluorescence intensity above about 16000; inconclusive = no clear call, values can overlap the other calls
# PriA SSB inh: K. pneumoniae PriA-SSBct interaction inhibition | inhibition, % at 33 µM | 430,000 tested, 0.6% active | AlphaScreen SSBct-PriA binding, biotinylated peptide; in the data active = inhibition mostly above about 37%, no sharp cut-off; inactive = mostly below about 20%
# BoNT F protease: BoNT F light chain protease inhibition. inhibition, % at 10 µM. Multiplex microsphere protease cleavage assay, flow cytometry. AID 588497. 360,000 tested, 0.22% active; in the data active = inhibition above about 35%, passing the limit was not always enough; inconclusive = no clear call, values can overlap the other calls
# Numbers stand for hits; 0 = inactive; ? = inconclusive; - = no result given; ! = not active in a repeat. Rule as the data show it, unless noted: active = inhibition above about 30%; inconclusive = no clear call, values can overlap the other calls; inactive = below that.
SMILES,BoNT A protease,Anthrax LF prot,Autofluor counter,PriA SSB inh,BoNT F protease
COc1ccc(-n2c(-c3ccccc3)cc3c2CCCC3=O)cc1,?,0,22566,0,0
COc1ccc(C2C3=C(N=C4SCC(=O)N42)c2ccccc2CC3)cc1OC (stereo unspecified),0,0,24021,0,0
Cc1ccc(C)c(Cc2c(C)nc3c(C(=O)N4CCOCC4)cnn3c2C)c1,0,0,22707,0,0
O=S(=O)(c1ccc(Cl)c(Cl)c1)N1CCc2nc3ccccc3n2CC1,0,0,17740,0,0
Cc1nn(C)c(C(=O)N2CCc3ccccc32)c1Cl,?,0,21851,0,0
NC(=S)Nc1ccc(Cl)c(Cl)c1,0,52,0,0,?
COC(=O)c1ccccc1OP1(=O)COc2ccccc2OC1,?,0,22712,0,0
Cc1ccc(C)c(C(=O)COC(=O)c2ccccc2N2C(=O)C3C4CCC(C4)C3C2=O)c1 (stereo unspecified),?,0,20251,0,0
CCN=C1S/C(=C\c2ccc(O)c(OCC)c2)C(=O)N1CC,0,0,0,0,0
O=S(=O)(CCc1ccccc1)NCCOc1ccc2nnc(-c3ccc(F)cc3)n2n1,-,-,-,0,-
Cn1cccc1Cc1nnc(SCC(=O)Nc2ccc3c(c2)OCO3)n1-c1ccc(Cl)cc1,-,-,-,87,-
O=C(O)c1ccccc1Nc1ccc([N+](=O)[O-])c2nonc12,0,0,0,57!,0
Cc1ccc(C)c(OCC(=O)Nc2cccc(S(=O)(=O)NC3=NCCCCC3)c2)c1,0,0,0,49.2,0
Cc1csc(SCC(=O)Nc2ccc(S(=O)(=O)N3CCCC3)cc2)n1,0,0,0,0,0
COC(=O)c1ccc(NC(=O)CSc2nncn2C)cc1,0,0,0,0,0
Nc1ncnc2nc(SCC(=O)N3CCN(c4ccccc4)CC3)[nH]c12,?,0,17350,0,0
Cc1ccc2sc(NCCCN(C)C)nc2c1C,-,-,-,0,-
COc1ccc(C=C2C=C(C(C)(C)C)C(=O)C(C(C)(C)C)=C2)cc1OC,86,0,0,0,0
COc1cc(C(=O)N2CCC3(CC2)NCCc2[nH]cnc23)cc(OC)c1OC,0,0,0,0,0
COc1ccc(S(=O)(=O)N2Cc3ccccc3CC2C(=O)Nc2nccs2)cc1 (stereo unspecified),0,0,23488,0,0
CN(c1ccccc1)S(=O)(=O)c1ccc(C(=O)Nc2nc(-c3nc4ccccc4s3)cs2)cc1,-,-,-,0,-
CN(C)CCCNc1cc(O)c2ncccc2c1,0,0,0,48,0
Nc1ncnc2nc(SCc3ccccc3)[nH]c12,0,0,0,0,0
COc1ccc(-c2oc3ccc(-c4cc(OC)c(OC)c(OC)c4)cc3c2-c2ccc(OC)cc2)cc1,-,-,-,0,-
O=C1N(c2ccc(Cl)c(Cl)c2)CN(Cc2ccccc2)CN1n1cnnc1,0,0,17448,0,0
SMILES,BoNT A protease,Anthrax LF prot,Autofluor counter,PriA SSB inh,BoNT F protease
O=c1nc(/C=C/c2cc([N+](=O)[O-])ccc2Cl)cc(C(F)(F)F)[nH]1,0,0,22027,0,0
N#Cc1sc2nc(C3CC3)cc(-c3ccc(Cl)cc3)c2c1N,0,0,0,0,0
COC(=O)c1ccc(C(=O)NCc2cccc(Oc3ccccn3)c2)cc1,-,-,-,0,-
O=C(c1ccc(Cl)s1)N1CCCC1,0,0,24368,0,0
O=C(/C=C/c1ccc(Cl)c(Cl)c1)NCc1ccco1,0,0,0,0,35
O=C(O)c1[nH]c2ccccc2c1CC(=O)N1CCN(c2ccccc2)CC1,0,0,0,0,0
CCn1nc(C)c(C(=O)Nc2cc(Oc3ccc(Cl)cc3)cc([N+](=O)[O-])c2)c1C,0,0,19896,0,0
CCn1c(SCc2nc3ccccc3c(=O)[nH]2)nnc1-c1cccnc1,?,0,23337,0,0
O=c1[nH]c(SCc2ccccc2Cl)nc2c1CCC2,0,0,23543,0,0
COC(=O)CN1CCC(COCc2cc(OC)cc(OC)c2)CC1,-,-,-,0,-
COC(=O)COn1c(-n2nc(C)cc2C)nc2ccccc2c1=O,0,0,22312,0,0
CCn1nccc1C(=O)NCCOc1ccc(F)cc1,-,-,-,0,-
CCOc1ccc(C(=O)NCC(OC)c2ccsc2)cc1OCC (stereo unspecified),-,-,-,0,-
O=C(CCCn1c(=S)[nH]c2cc3c(cc2c1=O)OCO3)N1CCN(c2ncccn2)CC1,?,0,20894,0,0
COc1ccc(-c2cc(C(=O)N3CCc4ccccc4C3)no2)cc1OC,0,0,21095,0,0
COc1ccc(-c2cn3c(C)c(C(=O)N4CCCc5ccccc54)sc3n2)cc1,0,0,0,0,0
Cc1[nH]c2ccccc2c1C(O)c1ccncc1 (stereo unspecified),0,0,0,0,0
COc1ccc(CNC(=O)CSc2nnc3c(n2)[nH]c2ccc(F)cc23)cc1,0,0,0,0,0
CCOc1ccc(S(=O)(=O)NCc2cccs2)cc1,0,0,0,0,0
CCN(CC)C(=O)COn1c(SCC(=O)N(CC)CC)nc2ccccc2c1=O,0,0,19592,0,0
O=C(COc1ncccn1)Nc1nc2ccccc2[nH]1,-,-,-,0,-
N#CSCc1ccc(O)c2ncccc12,-,-,-,111,-
Cc1ccc(/C=N/NC(=O)c2ccco2)s1,0,0,25160,-,0
Cc1c(NC(=O)NCc2ccccc2)c(=O)n(-c2ccccc2)n1C,0,0,22336,0,0
COC(=O)c1ccccc1NC(=O)c1cc(-c2cccs2)on1,0,0,20518,0,0
SMILES,BoNT A protease,Anthrax LF prot,Autofluor counter,PriA SSB inh,BoNT F protease
CCOC(=O)c1c(NC(=O)CCN2C(=O)c3ccccc3C2=O)sc(C(=O)OC(C)C)c1C,?,0,17126,0,0
Cc1cccc(NC(=S)NN=C2CC(C)(C)Oc3ccc(O)cc32)c1,-,-,-,47,-
Fc1nc(F)c(F)c(Sc2cccc3cccnc23)c1F,-,-,-,0,-
COc1ccc(N(C)C(=O)CCC(=O)Nc2ccc3nc(N4CCOCC4)cc(C)c3c2)c(OC)c1,0,0,16645,0,0
CN(C)c1ccc(-c2nn3c(-c4cccnc4)nnc3s2)cc1,-,-,-,0,-
CCC(C)n1c(=O)c2ccccc2n(Cc2nc(-c3ccccc3Cl)no2)c1=O (stereo unspecified),-,-,-,0,-
Cc1noc(C)c1COc1cccc(C(=O)OC(C)C(=O)Nc2ccc3c(c2)OCO3)c1 (stereo unspecified),0,0,19670,0,0
O=C(Nc1cccc(F)c1)C1CCCN1S(=O)(=O)c1cccc2cccnc12 (stereo unspecified),0,0,0,0,0
O=C(CSc1ccc(NC(=O)c2cccs2)nn1)NCc1ccco1,-,-,-,0,-
CC(=O)c1cc(-c2ccccc2)n(CC(=O)N2CCN(C3CCCC3)CC2)c1C,0,0,0,0,0
CC(=O)Nc1ccc(Nc2ncnc3c2cnn3-c2cccc(C)c2)cc1,0,0,19017,0,0
COc1ccc(C2C(C#N)=C(N)N(N(C)C)C3=C2C(=O)CCC3)cc1 (stereo unspecified),0,0,0,0,56.8
CCC(C(=O)NC1CCCC1)N(C(=O)Cn1nnc(-c2ccc(OC)c(OC)c2)n1)C1CCCCC1 (stereo unspecified),0,0,16428,0,0
Clc1cccc2sc(OC3CCNCC3)nc12,-,-,-,0,-
Cc1ccc(-c2[nH]nc3c2C(c2ccc(OC(=O)N4CCOCC4)cc2)C(C#N)=C(N)O3)cc1 (stereo unspecified),?,0,16622,0,0
COc1ccccc1/C=C/CN1CCOCC1,0,0,22191,0,0
CCC(CO)Oc1cc(NCc2ccc(Cl)cc2)c2ncn(C(C)C)c2c1 (stereo unspecified),0,0,0,0,0
CCOC(=O)c1c(NC(=O)CC(C)C)sc(C(C)=O)c1C,0,0,0,0,0
